Results from PubChem BioAssay.
Active and inactive are the calls of the source.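 How the source made its calls: active means compounds whose cell count with miR-34 switched on is under 0.7 times the count with it off; inactive means the rest.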

Assay: viability loss with induced miR-34 in A549 – imaging, A549 dox-inducible miR-34, nuclei and caspase counts, primary screen (AID 1347080); further: test concentration not given here
Details: A549 miR-34 inducible, Hoechst nuclei count, 48 h
[1] = stronger effect = lower value, cell number ratio, induced over uninduced
[2] = measured here: relative caspase fold change +Dox/-Dox
[3] = measured here: total cells with miR-34 induction, stronger effect = lower value
[4] = measured here: total cells without miR-34 induction

Structure (SMILES)	fold change [1]	fold change [2]	cell count [3]	cell count [4]
O=C(O)CCC/C=C\C[C@@H]1[C@@H](/C=C/C(=O)CCc2ccccc2)[C@H](O)C[C@@H]1O	0.902 (inactive)	1.59	5390	5980
CCCCCCCC/C=C\CCCCCCCCCCCCCC(=O)NCCS(=O)(=O)O	0.871 (inactive)	0.338	5170	5940
O=C(O)CCCCCC[C@@H]1[C@@H](CC[C@@H](O)CCc2cccc(C(F)(F)F)c2)[C@H](O)C[C@@H]1O	1.13 (inactive)	1.38	6150	5440
CCCCC[C@@H](O)CC[C@H]1[C@H](O)CC(=O)[C@@H]1CCCCCCC(=O)O	0.971 (inactive)	1.47	5350	5510
CCCCCC(=O)CC[C@H]1C(=O)C=C[C@@H]1C/C=C\CCCC(=O)O	0.989 (inactive)	0.66	5270	5330
O=C(O)CCC/C=C\C[C@@H]1C(=O)C[C@@H](O)[C@@H]1/C=C/[C@@H](O)CC1CCCCC1	1.22 (inactive)	0.461	7070	5800
OCC(O)[C@@H](O)CO (stereo not given in full)	0.92 (inactive)	0.896	8910	9680
CCCCC[C@@](C)(O)/C=C/[C@@H]1C(C/C=C\CCCC(=O)O)[C@@H](O)C[C@H]1O (stereo not given in full)	0.939 (inactive)	1.76	6110	6510
COc1cc(/C=C/C(=O)N2CCCCCC2)cc(OC)c1OC	0.968 (inactive)	0.988	7660	7910
COc1ccc2c(c1)c(CC(=O)Nc1ccc(NC(C)=O)cc1)c(C)n2C(=O)c1ccc(Cl)cc1	1.05 (inactive)	1.43	5880	5610
OC1C[C@@H]2[C@@H](CC[C@@H](O)CCc3ccccc3)[C@H](O)C[C@@H]2O1 (stereo not given in full)	1.04 (inactive)	0.862	6130	5890
OC[C@H]1NC[C@H](O)[C@@H](O)[C@@H]1O	0.965 (inactive)	0.787	5000	5180
CCCCC[C@H](O)/C=C/[C@H]1C2CC(CO2)[C@@H]1C/C=C\CCCC(=O)O (stereo not given in full)	0.956 (inactive)	0.835	5400	5650
CCCCCCCCCCCCCCCC(=O)NC[C@@H](C)O	1.02 (inactive)	0.848	6270	6160
CCCCCCCCCCCCCCCCOC[C@H](COP(=O)([O-])OCC[N+]1(C)CCCC1)OC(C)=O	0.82 (inactive)	1.31	5250	6400
CC(=O)OCC(=O)[C@@]12N=C(C)O[C@@H]1CC1C3CCC4=CC(=O)C=C[C@]4(C)C3[C@@H](O)C[C@@]12C (stereo not given in full)	0.915 (inactive)	0.993	6330	6910
CCCCCCCCCCCCCCCCCCCCCCCCC(=O)OC	1.06 (inactive)	0.88	6850	6470
CCCCCCC[C@H](O)/C=C/[C@H]1[C@H](O)CC(=O)[C@@H]1C/C=C\CCCC(=O)O	0.933 (inactive)	1.19	5790	6200
NC(=O)CCC/C=C\C[C@@H]1[C@@H](/C=C/[C@@H](O)CCc2ccccc2)[C@H](O)C[C@@H]1O	0.961 (inactive)	1.58	6210	6460
CCCCC/C=C\C/C=C\C/C=C\C/C=C\CCCC(=O)Oc1ccc2ccc(=O)oc2c1	0.939 (inactive)	0.946	5890	6270

Structure (SMILES)	fold change [1]	fold change [2]	cell count [3]	cell count [4]
c1ccc(C(OC2CCN(CCCc3nn[nH]n3)CC2)c2ccccc2)cc1	0.935 (inactive)	1.12	5840	6240
CCCCCCCCCCCCCCCC(=O)OC[C@@H](O)COP(=O)([O-])OCC[N+](C)(C)C	1.02 (inactive)	1.32	5910	5770
Nc1nc2c([nH]c(=O)n2[C@H]2C[C@H](O)[C@@H](CO)O2)c(=O)[nH]1	0.857 (inactive)	1.18	4960	5800
CCCCC[C@H](O)/C=C/[C@@H]1[C@@H](C/C=C\CCCC(=O)NCCO)[C@@H](O)C[C@@H]1O	0.916 (inactive)	1.36	5800	6330
CCCCCC(=O)/C=C/[C@@H]1[C@H](C/C=C\CCCC(=O)O)[C@H](O)C[C@H]1O	0.99 (inactive)	3.22	5630	5690
C#CCCC[C@@H](O)CCCCCCCCCCC(=O)O	0.902 (inactive)	1.14	5310	5890
C[C@@H]1C[C@H]2O[C@@H]2/C=C\C=C\C(=O)Cc2c(Cl)c(O)cc(O)c2C(=O)O1	1.01 (inactive)	1.3	2240	2220
CC/C=C\C/C=C\C/C=C\CCCCCCCC(=O)OCC	0.898 (inactive)	0.639	5180	5770
CN(C)c1cc(NC(=O)CNC(C)(C)C)c(O)c2c1C[C@H]1C[C@@H]3C(C(=O)C(C(N)=O)=C(O)[C@H]3N(C)C)C(=O)C1=C2O (stereo not given in full)	0.886 (inactive)	0.781	8740	9860
CCCCCCCCCCCC(=O)CC(=O)N[C@H]1CCOC1=O	1.1 (inactive)	1.72	6190	5610
CN(C)c1ccc(C(=O)NCCCCCC(=O)NO)cc1	0.991 (inactive)	1.29	5550	5600
C[C@@H](C(=O)O)c1ccc(-c2ccccc2)c(F)c1	0.967 (inactive)	0.615	6150	6360
CC(C)ON(CC(=O)NO)S(=O)(=O)c1ccc(-c2ccccc2)cc1	0.989 (inactive)	1.73	6160	6240
CCCCCCCC/C=C/CCCCCCCC(=O)O	1.1 (inactive)	0.875	6340	5750
CCCCCCCCC#CCCCCCCCC(=O)c1nc2ncccc2o1	1.03 (inactive)	1.11	6180	5990
CCCCC[C@H](O)CC[C@@H]1[C@@H](CCCCCCC(=O)O)[C@@H](O)C[C@H]1O	0.832 (inactive)	1.1	6210	7460
CCCCCCCC/C=C\CCCCCC(=O)O	0.938 (inactive)	0.407	5490	5860
CCCCCCCCCCCCCCCCSC[C@H](COP(=O)([O-])OCC[N+](C)(C)C)NC(=O)CCCCCCCCCCCCCCC	1.04 (inactive)	0.778	6260	6010
CCCCCCCCCCCCCCCCCC(=O)N[C@H]1CCOC1=O	1.11 (inactive)	1.44	6650	6000
CC(=O)[C@H]1[C@H](C#N)C[C@H]2[C@@H]3CC=C4C[C@@H](O)CC[C@]4(C)[C@H]3CC[C@@]21C	1.01 (inactive)	1.04	5370	5300

Structure (SMILES)	fold change [1]	fold change [2]	cell count [3]	cell count [4]
CCCCCC/C=C\CCCCCCCC(=O)OCC	0.904 (inactive)	1.03	5560	6150
CCN(CC)C(=O)CCC/C=C\C[C@@H]1[C@@H](/C=C/[C@@H](O)CCc2ccccc2)[C@H](O)C[C@@H]1O	0.995 (inactive)	1.45	5990	6020
CCCCC[C@](C)(O)/C=C/[C@H]1[C@H](O)CC(=O)[C@@H]1C/C=C\CCCC(=O)O	0.915 (inactive)	1.22	5410	5910
[C-]#[N+]c1cc(-c2ccncc2)c(C)[nH]c1=O	0.91 (inactive)	1.32	5870	6450
CCCCC/C=C\C/C=C\C/C=C\C/C=C\CCCC(=O)OCC	0.807 (inactive)	0.655	5170	6410
O=P(O)(O)O[C@@H]1[C@H](O)[C@H](O)[C@@H](OP(=O)(O)O)[C@H](OP(=O)(O)O)[C@H]1O	0.931 (inactive)	0.377	5940	6380
CC(C)=CCC/C(C)=C/CC/C(C)=C/C(O)P(=O)(O)O (stereo not given)	0.968 (inactive)	0.767	5800	5990
CCCCCOc1ccccc1C(O)CC#CCCCC(=O)OC (stereo not given)	0.937 (inactive)	1.89	5930	6340
CC(=O)OC1=C(C)NC(C)=C(OC(C)=O)C1c1ccccc1[N+](=O)[O-]	0.849 (inactive)	1.01	3570	4210
CCCCC[C@H](O)/C=C/[C@H]1[C@H](O)CC(=O)[C@@H]1C/C=C\CCCC(=O)OCC(O)CO (stereo not given in full)	0.945 (inactive)	0.932	5540	5860
CCCCC[C@@](C)(O)/C=C/[C@@H]1[C@@H](C/C=C\CCCC(=O)OC)[C@@H](O)C[C@H]1O	0.949 (inactive)	1.07	5940	6260
O=C(O)CCC/C=C\C[C@@H]1C(=O)C[C@@H](O)[C@@H]1/C=C/[C@@H](O)CCc1ccccc1	0.867 (inactive)	0.324	5200	6000
CC(C)Oc1ccc(C(=O)c2ccc(NC3=NCCN3)cc2)cc1	1.07 (inactive)	0.773	6020	5650
CC(C)(C)OC(=O)Nc1cccc2[nH]ccc12	0.913 (inactive)	0.676	4970	5440
CCCCC[C@H](O)/C=C/[C@H]1C(=O)C[C@H](O)[C@@H]1CCCCCCCO	1.14 (inactive)	1.46	5820	5120
CCCCCCCCCCCCC/C=C/[C@@H](O)[C@H](COP(=O)(O)O)NC(=O)CCCCCCC	1.01 (inactive)	0.912	5610	5550
CCCCCC(=O)CC[C@@H]1[C@@H](C/C=C\CCCC(=O)OC(C)C)[C@@H](O)C[C@H]1O	0.977 (inactive)	1.56	6190	6330
CCCCCCCCCCCC1N[C@H](C(=O)O)CS1 (stereo not given in full)	0.939 (inactive)	1.06	5330	5670
CCCC/C=C/C=C/C=C\CCCCCCCC(=O)OC	0.701 (inactive)	0.864	3920	5590
c1ccc([B-]2(c3ccccc3)[NH2+]CCO2)cc1	0.926 (inactive)	1.45	3950	4260
